Laboratory results reported in PubChem BioAssay AID2284073 (EPA ToxCast).
Active and inactive are the calls of the source. The calls were made as follows: active = hit-call score of the fitted dose curve at least 0.9, where 1 is the maximum; inactive = score below 0.9.

molecular target: human (CYP19A1), CYP19A1 (gene 1588) (UniProt P11511); assay: ERF_TW_ENZ_hCYP19A1: Eurofins (ERF) Enzymatic CYP450 LeadHunter Assay for human (CYP19A1)
Procedure: ERF_TW_ENZ_hCYP19A1 is a biochemical, single-readout assay that uses extracted gene-proteins in a cell-free assay. Measurements were taken 0.75 hour after chemical dosing in a 96-well plate. See CYP19A1 Human CYP450 Enzymatic Assay, Panlabs.ERF_TW_ENZ_hCYP19A1 is an assay component calculated from the ERF_TW_ENZ_hCYP19A1 assay. It is designed to measure enzyme activity using a type of enzyme reporter as detected by fluorescence intensity with spectrophotometry technology.Data from the assay component ERF_TW_ENZ_hCYP19A1 was analyzed at the assay endpoint, ERF_TW_ENZ_hCYP19A1, in the positive analysis fitting direction relative to DMSO as the negative control and baseline of activity. Using a type of enzyme reporter, loss-of-signal activity can be used to understand changes in enzymatic activity as they relate to gene CYP19A1. To generalize the intended target to other relatable targets, this assay endpoint is annotated to the cyp intended target family, where the subfamily is steroidogenesis-related.
Human recombinant CYP450 19 plus P450 reductase, expressed in baculovirus infected insect BTI-TN-5B1-4 cells is used. Test compound and/or vehicle is preincubated with 4 nM enzyme in phosphate buffer pH 7.4 for 15 minutes at 37C. […] Determination of the amount of dibenzylfluorescein remaining is read spectrofluorimetrically. […]

Sequence of human (CYP19A1), CYP19A1 (gene 1588) (P11511 whole entry, looked up): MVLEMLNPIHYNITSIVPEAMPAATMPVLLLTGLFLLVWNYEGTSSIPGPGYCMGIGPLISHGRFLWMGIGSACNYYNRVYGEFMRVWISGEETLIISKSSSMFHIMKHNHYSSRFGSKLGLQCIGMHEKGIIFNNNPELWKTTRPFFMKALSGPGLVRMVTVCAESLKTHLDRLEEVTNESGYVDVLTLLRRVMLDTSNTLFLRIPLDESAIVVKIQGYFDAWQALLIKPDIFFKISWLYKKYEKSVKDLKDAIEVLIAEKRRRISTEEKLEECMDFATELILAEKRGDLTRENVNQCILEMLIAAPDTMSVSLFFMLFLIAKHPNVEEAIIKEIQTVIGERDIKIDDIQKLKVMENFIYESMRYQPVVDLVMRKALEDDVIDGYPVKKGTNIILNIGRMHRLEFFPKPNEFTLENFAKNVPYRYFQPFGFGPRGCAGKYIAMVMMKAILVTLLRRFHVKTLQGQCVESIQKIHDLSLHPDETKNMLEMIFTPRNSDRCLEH

| Compound | AC50 |
| --- | --- |
| COc1cc(CCC(=O)CC(=O)CCc2ccc(O)c(OC)c2)ccc1O | 5.05 µM (active) |
